# Results: ChEMBL document CHEMBL2218924, “A broad activity screen in support of a chemogenomic map for kinase signalling research and drug discovery” (Biochem J, 2013)
# Target: Serine/threonine-protein kinase PLK3 (Homo sapiens) (UniProt Q9H4B4)
# Conditions: at 1 µM; call rule not given here
# Chain of Serine/threonine-protein kinase PLK3 (Homo sapiens) (Q9H4B4 whole entry, looked up): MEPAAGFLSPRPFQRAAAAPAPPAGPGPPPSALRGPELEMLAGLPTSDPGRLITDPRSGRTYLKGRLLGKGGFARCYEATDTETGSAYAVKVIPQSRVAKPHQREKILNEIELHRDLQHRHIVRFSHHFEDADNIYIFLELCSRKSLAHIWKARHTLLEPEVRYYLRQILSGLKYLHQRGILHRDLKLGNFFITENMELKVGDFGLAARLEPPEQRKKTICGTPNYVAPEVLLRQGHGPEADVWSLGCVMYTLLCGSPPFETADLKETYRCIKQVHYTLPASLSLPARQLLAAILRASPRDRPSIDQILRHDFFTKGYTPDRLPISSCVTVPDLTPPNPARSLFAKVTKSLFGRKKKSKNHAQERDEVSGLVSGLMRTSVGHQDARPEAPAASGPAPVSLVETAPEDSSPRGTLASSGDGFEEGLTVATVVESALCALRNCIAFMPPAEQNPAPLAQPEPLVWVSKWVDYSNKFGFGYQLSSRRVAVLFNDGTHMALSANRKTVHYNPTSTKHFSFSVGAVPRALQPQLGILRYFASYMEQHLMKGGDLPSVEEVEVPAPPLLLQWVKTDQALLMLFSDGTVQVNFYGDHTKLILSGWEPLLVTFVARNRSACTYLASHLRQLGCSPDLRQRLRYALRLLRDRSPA
row,SMILES,residual activity
1,CC(C)(C)c1cc(C=C(C#N)C#N)cc(Br)c1O,102% (inactive)
2,CC(C)[C@H](CO)Nc1nc(Nc2cccc(Cl)c2)c2ncn(C(C)C)c2n1,99% (inactive)
3,COC(=O)[C@@]1(O)C[C@H]2O[C@]1(C)n1c3ccccc3c3c4c(c5c6ccccc6n2c5c31)C(=O)NC4,90% (inactive)
4,N/C(=N\[N+](=O)[O-])N/N=C\c1ccc(-c2cccc([N+](=O)[O-])c2)o1,100% (inactive)
5,O=C1c2ccccc2-c2nc3nnnn3nc21,76% (inactive)
6,COc1cc2ncnc(Nc3ccc(OCc4ccccc4)cc3)c2cc1OC,90% (inactive)
7,O=c1[nH]c2ccccc2n1C1CCN(Cc2ccc(-c3nc4cc5[nH]cnc5cc4nc3-c3ccccc3)cc2)CC1,97% (inactive)
8,CCn1cnc2c(Nc3cccc(Cl)c3)nc(N[C@@H]3CCCC[C@@H]3N)nc21,94% (inactive)
9,CCc1nc(-c2ccc(OC)cc2)[nH]c1-c1ccncc1,106% (inactive)
10,C[S+]([O-])c1ccc(-c2nc(-c3ccc(F)cc3)c(-c3ccncc3)[nH]2)cc1 (stereo unspecified),90% (inactive)
11,CN[C@@H]1C[C@H]2O[C@@](C)([C@@H]1OC)n1c3ccccc3c3c4c(c5c6ccccc6n2c5c31)C(=O)NC4,81% (inactive)
12,O=C1Nc2ccc3ncsc3c2/C1=C/c1c[nH]cn1,70% (inactive)
13,O=C1NC(=O)c2c1c1c3ccccc3n3c1c1c2c2ccccc2n1C1CCC3O1,88% (inactive)
14,COc1cc(OC)c(/C=C2\C(=O)Nc3ccccc32)c(OC)c1,91% (inactive)
15,COc1ccc2c(c[n+](C)c3c4cc5c(cc4ccc23)OCO5)c1OC,96% (inactive)
16,O=[N+]([O-])/C=C/c1ccc2c(c1)OCO2,96% (inactive)

# Target: Serine/threonine-protein kinase PLK3 (Homo sapiens) (UniProt Q9H4B4)
# Conditions: at 10 µM
row,SMILES,residual activity
1,CC(C)(C)c1cc(C=C(C#N)C#N)cc(Br)c1O,110%
2,CC(C)[C@H](CO)Nc1nc(Nc2cccc(Cl)c2)c2ncn(C(C)C)c2n1,87%
3,COC(=O)[C@@]1(O)C[C@H]2O[C@]1(C)n1c3ccccc3c3c4c(c5c6ccccc6n2c5c31)C(=O)NC4,54%
4,N/C(=N\[N+](=O)[O-])N/N=C\c1ccc(-c2cccc([N+](=O)[O-])c2)o1,99%
5,O=C1c2ccccc2-c2nc3nnnn3nc21,12%
6,COc1cc2ncnc(Nc3ccc(OCc4ccccc4)cc3)c2cc1OC,96%
7,O=c1[nH]c2ccccc2n1C1CCN(Cc2ccc(-c3nc4cc5[nH]cnc5cc4nc3-c3ccccc3)cc2)CC1,94%
8,CCn1cnc2c(Nc3cccc(Cl)c3)nc(N[C@@H]3CCCC[C@@H]3N)nc21,89%
9,CCc1nc(-c2ccc(OC)cc2)[nH]c1-c1ccncc1,102%
10,CN[C@@H]1C[C@H]2O[C@@](C)([C@@H]1OC)n1c3ccccc3c3c4c(c5c6ccccc6n2c5c31)C(=O)NC4,50%
11,O=C1Nc2ccc3ncsc3c2/C1=C/c1c[nH]cn1,68%
12,O=C1NC(=O)c2c1c1c3ccccc3n3c1c1c2c2ccccc2n1C1CCC3O1,94%
13,COc1cc(OC)c(/C=C2\C(=O)Nc3ccccc32)c(OC)c1,91%
14,COc1ccc2c(c[n+](C)c3c4cc5c(cc4ccc23)OCO5)c1OC,77%
15,O=[N+]([O-])/C=C/c1ccc2c(c1)OCO2,104%

# Target: T1, cAMP-dependent protein kinase catalytic subunit PRKX (Homo sapiens) (UniProt P51817)
# T1 sequence (whole entry): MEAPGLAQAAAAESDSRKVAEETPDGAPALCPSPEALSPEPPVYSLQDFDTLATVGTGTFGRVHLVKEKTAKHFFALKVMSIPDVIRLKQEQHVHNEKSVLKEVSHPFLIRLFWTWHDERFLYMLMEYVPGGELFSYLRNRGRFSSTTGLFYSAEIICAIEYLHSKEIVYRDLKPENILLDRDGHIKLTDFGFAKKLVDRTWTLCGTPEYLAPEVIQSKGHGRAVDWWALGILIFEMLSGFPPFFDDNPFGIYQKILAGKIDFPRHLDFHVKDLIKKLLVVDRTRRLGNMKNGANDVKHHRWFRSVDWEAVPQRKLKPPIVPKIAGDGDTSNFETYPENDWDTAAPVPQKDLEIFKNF
# Conditions: at 1 µM
row,SMILES,residual activity
1,CC(C)(C)c1cc(C=C(C#N)C#N)cc(Br)c1O,100%
2,CC(C)[C@H](CO)Nc1nc(Nc2cccc(Cl)c2)c2ncn(C(C)C)c2n1,81%
3,COC(=O)[C@@]1(O)C[C@H]2O[C@]1(C)n1c3ccccc3c3c4c(c5c6ccccc6n2c5c31)C(=O)NC4,2%
4,N/C(=N\[N+](=O)[O-])N/N=C\c1ccc(-c2cccc([N+](=O)[O-])c2)o1,76%
5,O=C1c2ccccc2-c2nc3nnnn3nc21,126%
6,COc1cc2ncnc(Nc3ccc(OCc4ccccc4)cc3)c2cc1OC,81%
7,O=c1[nH]c2ccccc2n1C1CCN(Cc2ccc(-c3nc4cc5[nH]cnc5cc4nc3-c3ccccc3)cc2)CC1,98%
8,CCn1cnc2c(Nc3cccc(Cl)c3)nc(N[C@@H]3CCCC[C@@H]3N)nc21,95%
9,C[S+]([O-])c1ccc(-c2nc(-c3ccc(F)cc3)c(-c3ccncc3)[nH]2)cc1 (stereo unspecified),98%
10,CN[C@@H]1C[C@H]2O[C@@](C)([C@@H]1OC)n1c3ccccc3c3c4c(c5c6ccccc6n2c5c31)C(=O)NC4,0%
11,O=C1Nc2ccc3ncsc3c2/C1=C/c1c[nH]cn1,24%
12,O=C1NC(=O)c2c1c1c3ccccc3n3c1c1c2c2ccccc2n1C1CCC3O1,84%
13,c1cc(-c2cnn3cc(-c4ccc(OCCN5CCCCC5)cc4)cnc23)ccn1,57%
14,O=[N+]([O-])/C=C/c1ccc2c(c1)OCO2,102%

# Target: T1, cAMP-dependent protein kinase catalytic subunit PRKX (Homo sapiens)
# Conditions: at 10 µM
row,SMILES,residual activity
1,CC(C)(C)c1cc(C=C(C#N)C#N)cc(Br)c1O,68%
2,CC(C)[C@H](CO)Nc1nc(Nc2cccc(Cl)c2)c2ncn(C(C)C)c2n1,97%
3,COC(=O)[C@@]1(O)C[C@H]2O[C@]1(C)n1c3ccccc3c3c4c(c5c6ccccc6n2c5c31)C(=O)NC4,0%
4,N/C(=N\[N+](=O)[O-])N/N=C\c1ccc(-c2cccc([N+](=O)[O-])c2)o1,91%
5,O=C1c2ccccc2-c2nc3nnnn3nc21,117%
6,COc1cc2ncnc(Nc3ccc(OCc4ccccc4)cc3)c2cc1OC,76%
7,O=c1[nH]c2ccccc2n1C1CCN(Cc2ccc(-c3nc4cc5[nH]cnc5cc4nc3-c3ccccc3)cc2)CC1,77%
8,CCn1cnc2c(Nc3cccc(Cl)c3)nc(N[C@@H]3CCCC[C@@H]3N)nc21,51%
9,CCc1nc(-c2ccc(OC)cc2)[nH]c1-c1ccncc1,65%
10,C[S+]([O-])c1ccc(-c2nc(-c3ccc(F)cc3)c(-c3ccncc3)[nH]2)cc1 (stereo unspecified),101%
11,CN[C@@H]1C[C@H]2O[C@@](C)([C@@H]1OC)n1c3ccccc3c3c4c(c5c6ccccc6n2c5c31)C(=O)NC4,0%
12,O=C1Nc2ccc3ncsc3c2/C1=C/c1c[nH]cn1,6%
13,O=C1NC(=O)c2c1c1c3ccccc3n3c1c1c2c2ccccc2n1C1CCC3O1,53%
14,c1cc(-c2cnn3cc(-c4ccc(OCCN5CCCCC5)cc4)cnc23)ccn1,26%
15,COc1ccc2c(c[n+](C)c3c4cc5c(cc4ccc23)OCO5)c1OC,81%
16,O=[N+]([O-])/C=C/c1ccc2c(c1)OCO2,96%
